# According to paper PMC4336329 (PLoS ONE, 2015):
# About 14,000 (4.5%) of roughly 310,000 compounds showed an effect of 50% or more. Effects have a minus sign here. The sample holds strong results, similar compounds and a random draw of the others, so the mix is not that of the screen.
# Target: human ether-à-go-go-related gene (hERG) potassium channel (human, UniProt Q12809)
# Assay: primary screen, population patch clamp on CHO cells stably expressing hERG; higher = less effect of the substance
# 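Also: peak tail current of the secondary pulse compared with the same well before compound.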
# Chain of human ether-à-go-go-related gene (hERG) potassium channel (Q12809 whole entry, looked up): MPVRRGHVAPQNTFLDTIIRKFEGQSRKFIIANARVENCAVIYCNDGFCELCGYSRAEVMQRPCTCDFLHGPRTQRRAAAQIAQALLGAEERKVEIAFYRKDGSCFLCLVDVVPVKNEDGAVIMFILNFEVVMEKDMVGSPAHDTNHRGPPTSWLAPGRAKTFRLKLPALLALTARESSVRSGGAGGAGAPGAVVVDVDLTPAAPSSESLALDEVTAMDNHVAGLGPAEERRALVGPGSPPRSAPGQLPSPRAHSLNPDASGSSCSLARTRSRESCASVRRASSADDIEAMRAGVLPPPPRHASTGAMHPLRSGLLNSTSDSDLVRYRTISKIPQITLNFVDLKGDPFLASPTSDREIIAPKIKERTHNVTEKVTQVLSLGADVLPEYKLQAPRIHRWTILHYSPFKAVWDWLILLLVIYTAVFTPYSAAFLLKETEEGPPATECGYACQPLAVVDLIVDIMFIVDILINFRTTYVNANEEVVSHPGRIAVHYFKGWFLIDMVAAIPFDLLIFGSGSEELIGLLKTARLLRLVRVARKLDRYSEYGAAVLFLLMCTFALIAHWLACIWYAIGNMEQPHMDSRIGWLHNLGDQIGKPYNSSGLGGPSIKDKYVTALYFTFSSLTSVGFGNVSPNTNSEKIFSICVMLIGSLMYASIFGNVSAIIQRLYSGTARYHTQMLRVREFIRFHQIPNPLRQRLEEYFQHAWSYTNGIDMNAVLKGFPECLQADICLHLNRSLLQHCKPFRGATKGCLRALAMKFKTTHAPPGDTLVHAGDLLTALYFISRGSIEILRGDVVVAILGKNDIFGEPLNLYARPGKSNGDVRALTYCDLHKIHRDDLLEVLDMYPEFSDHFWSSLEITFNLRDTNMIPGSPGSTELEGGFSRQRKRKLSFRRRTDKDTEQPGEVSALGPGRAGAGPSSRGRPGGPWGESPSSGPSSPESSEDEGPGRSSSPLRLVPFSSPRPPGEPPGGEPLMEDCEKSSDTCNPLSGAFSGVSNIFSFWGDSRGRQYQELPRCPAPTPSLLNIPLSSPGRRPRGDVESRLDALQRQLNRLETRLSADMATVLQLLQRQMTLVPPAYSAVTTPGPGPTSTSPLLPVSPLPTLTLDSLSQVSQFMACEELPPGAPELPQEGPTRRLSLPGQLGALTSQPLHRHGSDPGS
row,Compound,"hERG current change (%, negative = inhibition) at 10uM"
1,CC(C)CN1CCN(Cc2ccccc2C(F)(F)F)CC1CCO (stereo not shown),4.5%
2,COc1ccc2nc(Sc3c([N+](=O)[O-])nc(C)n3Cc3ccccc3)[nH]c2c1,-12.7%
3,CC(=O)Nc1ccc(S(=O)(=O)N2CCCC(C(=O)O)C2)cc1 (stereo not shown),-3.16%
4,CCOc1ccc2nc(SCC(=O)Nc3ccc4[nH]c(=O)[nH]c4c3)[nH]c2c1,27%
5,O=C(NCCCN1CCOCC1)c1cc(-c2ccc(Cl)s2)nc2ccccc12,-44.1%
6,S=C(NCCN1CCOCC1)Nc1ccc(Cl)cc1Cl,-18%
7,CCCn1c(N)c(Sc2ccc([N+](=O)[O-])cc2)c(=O)n(CCC)c1=O,-83.8%
8,CC(C)Cn1c(N)c(C(=O)COC(=O)[C@H](C)NC(=O)c2ccccc2Cl)c(=O)n(C)c1=O,-53.1%
9,O=C(CSc1nnc(-c2cccs2)o1)N1CCCCC1,2.99%
10,Br.Cn1c(=N)n(CC(=O)c2ccccc2)c2ccccc21,-12.4%
11,CCc1ccc(Nc2cc(C(=O)NCCCN3CCOCC3)c3ccccc3n2)cc1,-35.5%
12,Cc1cc(C)cc(NC(=O)C2C3C=CC4(O3)C2C(=O)N(CCN2CCCCC2)C4C(=O)NC2CCCCC2)c1 (stereo not shown),-40.3%
13,CCN1CCN(C(=O)N(c2ccccc2)c2ccccc2)CC1,11.9%
14,CCCN(CCC)CC(O)COc1ccc2c(c1)OCO2.Cl (stereo not shown),-28.8%
15,CCc1ccc(NC(=O)C2CCN(c3ncnc4c3nc3n4CCCCC3)CC2)cc1,-6.35%
16,Cc1nnc(N2CCCC(C(=O)NCc3ccccc3F)C2)c2nn(-c3ccccc3)c(C)c12 (stereo not shown),-51.2%
17,CCN(CC)S(=O)(=O)c1cc(NC(=O)COc2ccc(C#N)cc2OC)ccc1C,-38.1%
18,NCCCC[C@H]1NC(=O)[C@H](CCC(=O)O)NC(=O)c2cc([N+](=O)[O-])cc(I)c2OCC[C@@H](C(N)=O)NC1=O,26.6%
19,CCOc1ccc(CN2CCN(Cc3c(C)nn(CC)c3C)CC2CCO)cc1 (stereo not shown),-45%
20,Clc1ccc2c(c1)C(c1ccccc1Cl)=NCc1nnc(N3CCN(CCOc4ccccc4)CC3)n1-2.O=C(O)/C=C/C(=O)O,-72.7%
21,CC(=O)Nc1ccc(NC(=O)C(C)OC(=O)CCCc2c[nH]c3ccccc23)cc1 (stereo not shown),7.68%
22,CCN(C(=O)CSc1nc2cc(Cl)ccc2c(=O)n1Cc1ccco1)C1CCS(=O)(=O)C1 (stereo not shown),-74.7%
23,CN(c1ccc(OCC(=O)N2CCOCC2)cc1)S(=O)(=O)c1ccc(F)cc1,-9.15%
24,CCOc1cc(/C=N/NC(=O)c2cccnc2)cc(Br)c1OCC(N)=O,-22.5%
25,OCCSc1nc2ccccc2n1CCOc1ccccc1,4.02%
26,Cc1cc(C)cc(C(=O)N(CCc2ccccc2)C2=CC3CCC(C2)N3C)c1.Cl (stereo not shown),-60.7%
27,COCC1CCCN(Cc2cn[nH]c2-c2cc3ccccc3o2)C1 (stereo not shown),-47.5%
28,Cc1ccc2c(c1)C(c1ccccc1)N(C(=O)c1ccc(S(=O)(=O)N3CCOCC3)cc1)CC(=O)N2 (stereo not shown),-19.1%

row,Compound,"hERG current change (%, negative = inhibition) at 10uM"
1,COc1cc(OC)c2ccc(=O)oc2c1C(CCN1CCCC(C)C1)c1ccc2c(c1)OCO2 (stereo not shown),-61%
2,Cc1ccccc1NC(=O)CN1CCC(C(=O)c2ccc3c(c2)OCCO3)CC1,-44.5%
3,CCN1CCc2c(OCC(=O)Nc3ccc4c(c3)OCCO4)cccc2C1=O,5.28%
4,CC(C)c1ccc2nc(NC(=O)C3CC3)sc2c1,-55%
5,O=C(CCNS(=O)(=O)c1ccccc1)Nc1ccc(Cl)cc1C(=O)c1ccccc1,-32.9%
6,COc1cccc(C(=O)N(C)CC2CCN(CCc3cccc(C(F)(F)F)c3)CC2)c1,-70.8%
7,O=C(COc1ccc(Br)cc1Br)NC(=S)N1CCCc2ccccc21,-2.7%
8,COc1ccc2c(c1)[C@@H]1[C@H](CO2)[C@H](c2ccccc2)[C@]2(C)C(=O)NCC(=O)N12,4.48%
9,Cc1ccc2c(c1)NC(=O)C(CC(=O)NCCCN1CCN(c3cc(C)ccc3C)CC1)O2 (stereo not shown),-61.4%
10,COC(=O)C1CCN(Cc2cn(Cc3ccccc3)nc2-c2cc3ccccc3o2)CC1,-75.9%
11,COc1ccc(C(c2nnnn2Cc2ccccc2)N2CCN(c3nc4ccccc4s3)CC2)cc1OC.Cl (stereo not shown),-58.4%
12,Nc1nc(CN2CCN(c3ccccc3)CC2)nc(N2CCCc3ccccc32)n1,-39.6%
13,CC(=O)N1CCc2cc(S(=O)(=O)Nc3ccc(C)cc3)ccc21,16.9%
14,CC(C)c1ccc(O)c(NC(=S)NC(=O)c2cccnc2)c1,11%
15,Cc1ccccc1C(=O)Nc1nnc(CC(=O)N/N=C/c2cn(Cc3ccccc3)c3ccccc23)s1,12.6%
16,Cc1ccc(S(=O)(=O)c2nc(-c3cccs3)oc2NCc2cccnc2)cc1,-18.3%
17,COC(=O)CN(c1ccc(C)cc1)S(=O)(=O)c1ccc(F)cc1,-19.9%
18,COc1ccc(-n2nc3c(c2NC(=O)CCCCl)CSC3)cc1,-1.78%
19,Cc1sc2ncnc(N(C)Cc3cccs3)c2c1C,-53%
20,COc1ccc(CN2CCN(C(=O)c3cccs3)CC2)cc1Br,-24.4%
21,COc1cccc(-c2cc(C(F)(F)F)n3nc(C(=O)N4CCCCC4c4cccnc4)cc3n2)c1 (stereo not shown),-23.1%
22,O=C(NCc1ccccn1)Nc1ccc(Cl)cc1,13.9%
23,N#C/C(=C\c1ccc(OC(F)F)cc1)C(=O)N1CCCCC1,-21.8%
24,CCn1nnc(NC(=O)C(C)(c2ccccc2)c2ccccc2)n1,-10.4%
25,Cc1cc(NCCCN2CCOCC2)n2c(nc3ccccc32)c1C#N,-23.3%
26,C[C@]12CC[C@@H](O)C[C@@H]1CC[C@@H]1[C@@H]2CC[C@]2(C)[C@@H](O)CC[C@@H]12,19.8%
27,CCOCC(=O)Nc1cc([N+](=O)[O-])ccc1C,-2.36%
